Results from PubChem BioAssay (NCATS).
Results filed as inconclusive are left out. Activity calls are given as the source filed them. Calls follow the shape of the dose curve; as a rule, active = well fitted curve in the direction sought with a large enough effect; inconclusive = small, poorly fitted or top-dose-only effect, or another doubt; inactive = no such curve, though single readings can be large; an effect the other way counts as inactive or inconclusive.

Experiments:
[1] = P-glycoprotein substrates identified in KB-8-5-11 adenocarcinoma cell line, qHTS therapeutic library screen (AID 1346987); settings: outcome: dose series up to 44.5 µM; also: series mostly up to about 44 µM; nearly all actives have a fitted effect of over 65% in size
How it was run: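 Steps: plate 500 KB-8-5-11 cells/well in DMEM + 10% FCS (colchicine removed); pin compounds in dose-response; incubate 72 h, 37 degree C, 5% CO2; add CellTiter-Glo, 5 min; read luminescence.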

[2] = NS1 protein of Zika virus - qHTS assay to identify small molecule inhibitors in human HEK 293 cells (AID 1347053); also: series mostly up to about 46 µM; nearly all actives have a fitted effect of over 55% in size
How it was run: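 HEK 293 cells pretreated with compound for 1 h, then infected with ZIKV MR766 (MOI 0.5) for 24 h at 37 C. NS1 detected by TR-FRET with two anti-NS1 antibodies; normalized to uninfected (0%) and infected (100%) wells.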

[3] = qHTS of pediatric cancer cell lines to identify multiple opportunities for drug repurposing: Primary screen for TC32 cells (AID 1347089); also: nearly all actives have a fitted effect of over 60% in size
How it was run: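 Measured quantity: luminescence from CellTiter-Glo, reflecting metabolically active TC32 cells following 48 h of compound. Curves came straight from multi-point titrations, with 8 or 11 points in primary and 11 in confirmatory screening.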

[4] = qHTS of pediatric cancer cell lines to identify multiple opportunities for drug repurposing: Primary screen for DAOY cells (AID 1347090); also: series mostly up to about 46 µM; nearly all actives have a fitted effect of over 55% in size
How it was run: (§1)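 Viability measured as metabolically active cells via CellTiter-Glo luminescence following 48 hours of compound exposure, 11-point dilutions in confirmatory testing. 500-1,000 cells/well plated 5 hours before dosing; controls were DMSO and 2.3 µM bortezomib.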

[5] = qHTS of pediatric cancer cell lines to identify multiple opportunities for drug repurposing: Primary screen for SJ-GBM2 cells (AID 1347091)
How it was run: as §1

[6] = qHTS of pediatric cancer cell lines to identify multiple opportunities for drug repurposing: Primary screen for A673 cells (AID 1347092); also: nearly all actives have a fitted effect of over 45% in size
How it was run: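 Cells are plated, rested 5 h, dosed by pintool, incubated 48 h, then lysed with CellTiter-Glo and read by luminescence. DMSO is the neutral control; bortezomib at 2.3 uM final is the positive control.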

[7] = qHTS of pediatric cancer cell lines to identify multiple opportunities for drug repurposing: Primary screen for SK-N-MC cells (AID 1347093); also: series mostly up to about 46 µM
How it was run: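 Metabolically active cells were quantified by ATP-dependent luminescence (CellTiter-Glo, 15 min at room temperature) following 48 h treatment. Cells had been plated at 500-1,000 per well and settled for 5 h beforehand.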

[8] = qHTS of pediatric cancer cell lines to identify multiple opportunities for drug repurposing: Primary screen for BT-37 cells (AID 1347094); also: series mostly up to about 57 µM
How it was run: (§2)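 Following a 5-hour attachment period, cells at 500-1,000/well received compounds and were cultured for 48 hours. CellTiter-Glo was added and luminescence read to estimate viable, metabolically active cells.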

[9] = qHTS of pediatric cancer cell lines to identify multiple opportunities for drug repurposing: Primary screen for NB-EBc1 cells (AID 1347095)
How it was run: as §2

[10] = qHTS of pediatric cancer cell lines to identify multiple opportunities for drug repurposing: Primary screen for U-2 OS cells (AID 1347096); also: nearly all actives have a fitted effect of over 50% in size
How it was run: (§3)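 Viability after 48 h compound treatment at 37C, 500-1,000 cells/well, read as ATP luminescence with CellTiter-Glo. Primary screens used 11-point (MIPE, 0.78 nM-46 µM) or 8-point (NPC, 0.59 nM-46 µM) final concentrations; follow-up screens used 11-point dilutions.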

[11] = qHTS of pediatric cancer cell lines to identify multiple opportunities for drug repurposing: Primary screen for SK-N-SH cells (AID 1347098);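 also: DMSO served as neutral control and bortezomib at 2.3 µM as positive control; nearly all actives have a fitted effect of over 65% in size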
How it was run: (§4)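 Cells (500-1,000/well) rested 5 h, then received compounds for 48 h; metabolically active cells were measured by CellTiter-Glo luminescence. Final concentrations spanned up to 46 µM (MIPE, 11-point) or 0.59 nM-46 µM (NPC, 8-point) in primary screens, 11-point in follow-ups.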

[12] = qHTS of pediatric cancer cell lines to identify multiple opportunities for drug repurposing: Primary screen for NB1643 cells (AID 1347099); also: nearly all actives have a fitted effect of over 50% in size
How it was run: as §2

[13] = qHTS of pediatric cancer cell lines to identify multiple opportunities for drug repurposing: Primary screen for LAN-5 cells (AID 1347100)
How it was run: as §3

[14] = qHTS of pediatric cancer cell lines to identify multiple opportunities for drug repurposing: Primary screen for BT-12 cells (AID 1347101); also: nearly all actives have a fitted effect of over 25% in size
How it was run: as §4

[15] = qHTS of pediatric cancer cell lines to identify multiple opportunities for drug repurposing: Primary screen for OHS-50 cells (AID 1347103); also: nearly all actives have a fitted effect of over 40% in size
How it was run: as §4

[16] = qHTS of pediatric cancer cell lines to identify multiple opportunities for drug repurposing: Primary screen for RD cells (AID 1347104); also: nearly all actives have a fitted effect of over 55% in size
How it was run: as §2

[17] = qHTS of pediatric cancer cell lines to identify multiple opportunities for drug repurposing: Primary screen for MG 63 (6-TG R) cells (AID 1347105); also: nearly all actives have a fitted effect of over 50% in size
How it was run: as §2

[18] = qHTS of pediatric cancer cell lines to identify multiple opportunities for drug repurposing: Primary screen for Saos-2 cells (AID 1347097); also: nearly all actives have a fitted effect of over 40% in size
How it was run: as §2

[19] = qHTS of pediatric cancer cell lines to identify multiple opportunities for drug repurposing: Primary screen for Rh18 cells (AID 1347102); also: nearly all actives have a fitted effect of over 65% in size
How it was run: as §3

Measured: Potency

O=C(NCCCN1CCOCC1)c1ccc(Cl)cc1
not listed: [18] | [19]
inactive: all other assays above

COc1ccc(C(=O)NCc2ccc(OCCN(C)C)cc2)cc1OC
not listed: [11] | [19]
inactive: all other assays above

Nc1c2c(nc3c1CCC3)CCCC2
not listed: [18]
inactive: all other assays above

O=C(NCC(O)CO)c1c(I)c(C(=O)NCC(O)CO)c(I)c(N(CCO)C(=O)CO)c1I (configuration not stated)
not listed: [18]
inactive: all other assays above

OC(CCN1CCCC1)(c1ccccc1)C1CCCCC1 (configuration not stated)
not listed: [12] | [15] | [16] | [18]
inactive: all other assays above

C[N+]1(C)CCCC(OC(=O)C(O)(c2ccccc2)c2ccccc2)C1 (configuration not stated)
not listed: [11] | [14] | [18]
inactive: all other assays above

CN1C(=O)CC(c2ccccc2)C1=O (configuration not stated)
not listed: [11] | [12] | [15] | [18]
inactive: all other assays above

FC(F)(F)C(Cl)Br (configuration not stated)
not listed: [18]
inactive: all other assays above

C[C@@H](c1ncncc1F)C(O)(Cn1cncn1)c1ccc(F)cc1F (some centres not stated)
not listed: [11] | [15] | [19]
inactive: all other assays above

CN1CCN(C(=O)C2CCCCC2)CC1
not listed: [11] | [15]
inactive: all other assays above

NC(=O)CC[C@@H](N)C(=O)O
not listed: [11] | [18]
inactive: all other assays above

O=C(CCBr)N1CCN(C(=O)CCBr)CC1
not listed: [11] | [19]
inactive: all other assays above

NS(=O)(=O)c1cc(C2(O)NC(=O)c3ccccc32)ccc1Cl (configuration not stated)
not listed: [11] | [12]
inactive: all other assays above

C[C@@H]1CCC[C@H](C)N1
not listed: [11] | [14] | [19]
inactive: all other assays above

Nc1ccc(C(=O)Oc2ccccc2)c(O)c1
not listed: [11] | [15] | [18]
inactive: all other assays above

NS(=O)(=O)c1cc2c(cc1C(F)(F)F)NCNS2(=O)=O
not listed: [14] | [18]
inactive: all other assays above
